Measured values published in PubChem BioAssay.
Calls of active or inactive are those of the source.

Tests used:
[1] = tested on: PRMT1 (protein arginine N-methyltransferase 1); experiment: PRMT1 binders on small-molecule microarrays, primary screen, biochemical, small-molecule microarray, 635 nm fluorescence (AID 1088); details: small-molecule microarray binding, higher = more signal;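 further: binding of Prmt1 protein to compounds spotted on small-molecule microarray slides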
[2] = yeast growth modulation, basal conditions, primary screen, YJM789 clinical isolate, OD600, 24 h (AID 1089);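 further: growth of clinical yeast isolate S. cerevisiae YJM 789 seeded 1000 cells per well; test concentration not given here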; details: S. cerevisiae YJM789 growth, higher = more signal, called active from +8 up or from −8 down
[3] = fission yeast growth modulation, primary screen, strain 972, OD600, 24 h, no modulator (AID 1090);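 further: basal condition with compound alone and no growth modifier present; test concentration not given here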; details: S. pombe 972 growth, higher = more signal, called active from +8 up or from −8 down
[4] = S. cerevisiae growth modulation with rapamycin, primary screen, strain BY4716, OD600, 96 h (AID 1091); details: higher = more signal, called active from +8 up or from −8 down; further: test concentration not given here
[5] = target: Torsin-1A-interacting protein 2 (Homo sapiens) (UniProt Q8NFQ8); experiment: LULL1 binders on small-molecule microarray, primary screen, cell lysate, human LULL1 lysate, 635/667 nm fluorescence (AID 1092); details: hLULL1 lysate binding, 635 nm fluorescence, higher = more signal;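 further: probe is lysate of COS7 cells overexpressing human LULL1; score merges per-feature 667 nm fluorescence with signal-to-noise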
[6] = E. coli growth modulation, two-sided OD650, primary screen, E. coli filamentation project, strain DRC41, 24 h (AID 1093); details: OD650, 24 h, higher = more signal, called active from +8 up or from −8 down;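 further: MC1000 strain lacking acrAB efflux and sulA so SOS filamentation is blocked; test concentration not given here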
[7] = small-molecule microarray binders of probe aLefty2, primary screen, biochemical, biotinylated probe, 635/667 nm fluorescence (AID 1094); details: higher = more signal;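 further: score merges spot fluorescence near 667 nm with spot signal-to-noise ratio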
[8] = tested on: Noggin (protein binding on small-molecule microarray); experiment: Noggin binders on small-molecule microarray, primary screen, biochemical, 635/667 nm fluorescence (AID 1095); details: 635 nm fluorescence, higher = more signal;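 further: score merges 667 nm feature fluorescence with signal to noise over triplicate slides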
[9] = target: Neurogenic locus notch homolog protein 3 (Homo sapiens) (UniProt Q9UM47); experiment: NOTCH3 binders on small-molecule microarray, primary screen, biochemical, 635/667 nm fluorescence (AID 1096); details: NOTCH3 binding, 635 nm fluorescence, higher = more signal
[10] = small-molecule microarray binders of probe aEGFR, primary screen, biochemical, biotinylated probe, 635/667 nm fluorescence (AID 1097); details: higher = more signal;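 further: probe is a biotinylated anti-EGFR antibody binding compounds printed on slides; score combines fluorescence near 667 nm and signal to noise of each spot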
[11] = tested on: Plasmodium falciparum Sir2 (PF13_0152, Sir2A); experiment: pfSir2 binders on small-molecule microarrays, primary screen, biochemical, small-molecule microarray, 635 nm fluorescence (AID 1098); details: small-molecule microarray binding, fluorescence 635 nm; higher = more signal;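 further: score merges spot fluorescence intensity with its signal-to-noise ratio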
[12] = small-molecule microarray binders of probe aDKK1, primary screen, biochemical, biotinylated probe, 635/667 nm fluorescence (AID 1099); details: higher = more signal;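 further: score merges 667nm spot fluorescence with signal to noise across triplicate slides; reference of the scale not given here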
[13] = small-molecule microarray binders of probe aCHRDL2, primary screen, biochemical, biotinylated probe, 635/667 nm fluorescence (AID 1100); details: higher = more signal
[14] = splicing luciferase reporter signal modulators, primary screen, spliceosome inhibition project, cell-based, HEK293, splice +/- reporter (AID 1101); details: luminescence, 24 h, higher = more signal, called active from +8 up or from −8 down;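 further: HEK293 cells carrying a splicing-competent luciferase reporter gene; test concentration not given here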
[15] = target: Fibroblast growth factor 10 (Homo sapiens) (UniProt O15520); experiment: FGF10 binders on small-molecule microarrays, primary screen, biochemical, small-molecule microarray, 635 nm fluorescence (AID 1102); details: FGF10 binding, fluorescence 635 nm, higher = more signal
[16] = tested on: glycogen synthase kinase-3 (GSK3A per assay name; protocol says GSK3B); experiment: GSK3 binders on small-molecule microarrays, primary screen, biochemical, small-molecule microarray, 635 nm fluorescence, GSK3A (AID 1103); details: small-molecule microarray binding, fluorescence 635 nm; higher = more signal; further: the record names both GSK3A and GSK3B
[17] = target: Epidermal growth factor receptor (Homo sapiens) (UniProt P00533); experiment: EGFR binders on small-molecule microarrays, primary screen, biochemical, small-molecule microarray, 635 nm fluorescence (AID 1104); details: EGFR binding, higher = more signal;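 further: score merges 667 nm emission intensity with spot signal to noise over triplicate slides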
[18] = target: Follistatin-related protein 3 (Homo sapiens) (UniProt O95633); experiment: FSTL3 binders on small-molecule microarrays, primary screen, biochemical, small-molecule microarray, 635 nm fluorescence (AID 1105); details: FSTL3 binding, higher = more signal;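 further: score merges emission near 667 nm and signal to noise per printed spot across three slides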
[19] = target: Dickkopf-related protein 1 (Homo sapiens) (UniProt O94907); experiment: DKK1 binders on small-molecule microarrays, primary screen, biochemical, small-molecule microarray, 635 nm fluorescence scan (AID 1106); details: DKK1 binding, higher = more signal;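 further: score merges emission near 667 nm with signal to noise over three replicate slides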
[20] = tested on: Inhibin beta A chain (activin A); experiment: INHBA (activin A) binders on microarrays, primary screen, biochemical, small-molecule microarray, 635 nm fluorescence scan (AID 1107); details: small-molecule microarray binding, higher = more signal;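 further: mouse activin A protein probed at 4.33 µg/mL on printed slides; score merges bound-protein fluorescence near 667 nm with spot signal-to-noise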

Sequence of Torsin-1A-interacting protein 2 (Homo sapiens) (Q8NFQ8 whole entry, looked up): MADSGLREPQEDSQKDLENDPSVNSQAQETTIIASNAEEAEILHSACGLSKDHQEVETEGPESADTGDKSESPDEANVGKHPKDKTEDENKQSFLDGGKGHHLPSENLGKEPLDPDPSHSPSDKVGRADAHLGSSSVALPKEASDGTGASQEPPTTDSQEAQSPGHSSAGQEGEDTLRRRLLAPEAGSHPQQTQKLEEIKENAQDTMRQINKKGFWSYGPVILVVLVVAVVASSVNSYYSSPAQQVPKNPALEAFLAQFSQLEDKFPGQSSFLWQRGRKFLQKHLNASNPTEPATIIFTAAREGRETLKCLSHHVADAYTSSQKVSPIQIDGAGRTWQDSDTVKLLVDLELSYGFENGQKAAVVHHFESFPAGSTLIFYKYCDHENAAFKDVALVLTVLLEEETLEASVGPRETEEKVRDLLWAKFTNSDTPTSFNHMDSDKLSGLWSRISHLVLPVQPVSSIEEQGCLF
Sequence of Epidermal growth factor receptor (Homo sapiens) (P00533 whole entry, looked up): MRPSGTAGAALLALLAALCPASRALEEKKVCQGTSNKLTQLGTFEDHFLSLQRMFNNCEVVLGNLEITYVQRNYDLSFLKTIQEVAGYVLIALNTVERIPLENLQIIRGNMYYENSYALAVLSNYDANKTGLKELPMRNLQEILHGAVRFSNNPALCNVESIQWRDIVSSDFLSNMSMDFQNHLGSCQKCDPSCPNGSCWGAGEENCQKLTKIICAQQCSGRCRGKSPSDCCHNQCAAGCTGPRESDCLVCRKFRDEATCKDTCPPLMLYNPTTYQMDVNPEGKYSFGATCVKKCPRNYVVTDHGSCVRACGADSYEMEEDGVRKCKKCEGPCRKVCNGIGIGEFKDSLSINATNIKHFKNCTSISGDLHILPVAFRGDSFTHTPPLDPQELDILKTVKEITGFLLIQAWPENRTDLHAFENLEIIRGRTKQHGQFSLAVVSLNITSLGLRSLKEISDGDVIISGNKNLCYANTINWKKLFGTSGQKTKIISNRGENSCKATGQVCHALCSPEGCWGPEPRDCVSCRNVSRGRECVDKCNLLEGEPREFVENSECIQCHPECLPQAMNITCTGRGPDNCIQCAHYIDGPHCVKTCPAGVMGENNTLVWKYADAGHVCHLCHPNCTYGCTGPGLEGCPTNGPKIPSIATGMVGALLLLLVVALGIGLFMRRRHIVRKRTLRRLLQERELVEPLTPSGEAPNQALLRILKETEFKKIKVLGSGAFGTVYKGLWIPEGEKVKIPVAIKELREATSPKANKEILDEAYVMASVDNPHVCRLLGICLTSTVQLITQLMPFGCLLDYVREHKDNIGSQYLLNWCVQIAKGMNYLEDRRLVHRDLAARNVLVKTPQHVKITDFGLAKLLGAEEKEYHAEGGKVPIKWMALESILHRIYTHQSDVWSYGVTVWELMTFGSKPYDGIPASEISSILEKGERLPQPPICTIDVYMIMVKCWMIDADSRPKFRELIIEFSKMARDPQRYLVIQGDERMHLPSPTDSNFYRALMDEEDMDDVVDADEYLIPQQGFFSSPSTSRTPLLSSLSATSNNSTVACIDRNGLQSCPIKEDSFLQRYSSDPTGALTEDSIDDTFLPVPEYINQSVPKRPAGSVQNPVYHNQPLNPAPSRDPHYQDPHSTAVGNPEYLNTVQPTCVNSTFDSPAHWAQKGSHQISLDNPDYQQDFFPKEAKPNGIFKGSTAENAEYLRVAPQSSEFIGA
Sequence of Neurogenic locus notch homolog protein 3 (Homo sapiens) (Q9UM47 whole entry, looked up): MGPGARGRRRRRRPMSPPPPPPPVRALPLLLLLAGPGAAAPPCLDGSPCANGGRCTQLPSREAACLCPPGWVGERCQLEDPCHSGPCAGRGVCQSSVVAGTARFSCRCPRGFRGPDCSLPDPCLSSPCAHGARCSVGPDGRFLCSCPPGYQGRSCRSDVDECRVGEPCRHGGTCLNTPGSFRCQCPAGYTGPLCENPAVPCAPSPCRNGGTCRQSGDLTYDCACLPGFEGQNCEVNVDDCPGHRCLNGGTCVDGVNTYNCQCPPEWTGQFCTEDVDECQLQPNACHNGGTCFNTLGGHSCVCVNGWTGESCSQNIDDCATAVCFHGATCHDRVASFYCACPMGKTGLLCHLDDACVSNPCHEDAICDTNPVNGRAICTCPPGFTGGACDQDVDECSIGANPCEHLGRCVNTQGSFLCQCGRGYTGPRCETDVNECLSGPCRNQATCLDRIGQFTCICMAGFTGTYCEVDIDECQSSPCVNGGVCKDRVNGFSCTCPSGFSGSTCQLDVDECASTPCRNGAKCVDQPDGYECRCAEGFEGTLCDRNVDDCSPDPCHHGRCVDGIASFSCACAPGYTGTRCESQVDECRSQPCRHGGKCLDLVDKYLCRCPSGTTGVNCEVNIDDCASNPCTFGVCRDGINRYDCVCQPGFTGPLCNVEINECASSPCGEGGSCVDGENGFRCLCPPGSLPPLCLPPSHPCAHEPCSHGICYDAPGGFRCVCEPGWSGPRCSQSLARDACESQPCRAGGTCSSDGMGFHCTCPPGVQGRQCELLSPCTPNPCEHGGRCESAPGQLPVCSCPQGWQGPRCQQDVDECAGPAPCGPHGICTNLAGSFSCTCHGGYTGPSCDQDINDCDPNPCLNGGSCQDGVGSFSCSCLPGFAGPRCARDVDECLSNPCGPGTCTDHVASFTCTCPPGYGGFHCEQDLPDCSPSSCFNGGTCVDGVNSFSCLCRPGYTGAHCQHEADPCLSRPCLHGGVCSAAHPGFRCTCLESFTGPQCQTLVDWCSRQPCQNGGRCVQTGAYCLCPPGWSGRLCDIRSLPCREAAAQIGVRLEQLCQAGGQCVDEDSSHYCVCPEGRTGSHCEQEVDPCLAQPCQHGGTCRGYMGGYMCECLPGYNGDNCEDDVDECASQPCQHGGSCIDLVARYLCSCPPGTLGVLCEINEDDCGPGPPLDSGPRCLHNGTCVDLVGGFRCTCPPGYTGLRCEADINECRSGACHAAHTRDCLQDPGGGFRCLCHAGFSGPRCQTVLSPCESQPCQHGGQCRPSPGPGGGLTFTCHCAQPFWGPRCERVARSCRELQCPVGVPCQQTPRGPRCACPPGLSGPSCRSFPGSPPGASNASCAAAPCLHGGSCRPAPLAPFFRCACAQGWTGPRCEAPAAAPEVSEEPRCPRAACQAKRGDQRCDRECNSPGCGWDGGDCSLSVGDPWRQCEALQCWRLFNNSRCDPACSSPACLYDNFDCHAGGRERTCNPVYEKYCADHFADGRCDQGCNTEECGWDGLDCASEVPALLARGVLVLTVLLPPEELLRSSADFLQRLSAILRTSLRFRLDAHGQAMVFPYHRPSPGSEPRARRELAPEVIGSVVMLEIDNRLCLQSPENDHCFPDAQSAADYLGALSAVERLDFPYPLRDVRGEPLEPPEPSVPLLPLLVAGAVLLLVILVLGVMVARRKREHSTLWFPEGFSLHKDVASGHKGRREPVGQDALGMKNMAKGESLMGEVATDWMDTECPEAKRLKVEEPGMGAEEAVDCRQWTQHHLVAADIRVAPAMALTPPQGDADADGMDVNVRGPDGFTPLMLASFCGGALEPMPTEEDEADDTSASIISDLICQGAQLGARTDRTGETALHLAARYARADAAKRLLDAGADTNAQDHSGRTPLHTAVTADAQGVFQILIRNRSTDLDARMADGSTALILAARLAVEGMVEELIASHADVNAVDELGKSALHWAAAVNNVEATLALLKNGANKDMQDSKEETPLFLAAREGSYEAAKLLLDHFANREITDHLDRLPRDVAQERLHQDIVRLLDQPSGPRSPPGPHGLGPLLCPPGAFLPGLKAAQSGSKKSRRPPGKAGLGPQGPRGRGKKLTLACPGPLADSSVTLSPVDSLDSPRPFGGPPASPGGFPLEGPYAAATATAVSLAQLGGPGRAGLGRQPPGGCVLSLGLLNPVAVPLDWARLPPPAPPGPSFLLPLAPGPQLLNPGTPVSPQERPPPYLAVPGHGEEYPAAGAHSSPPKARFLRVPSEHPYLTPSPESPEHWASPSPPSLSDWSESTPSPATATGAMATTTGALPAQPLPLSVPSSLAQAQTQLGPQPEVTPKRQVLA
Sequence of Follistatin-related protein 3 (Homo sapiens) (O95633 whole entry, looked up): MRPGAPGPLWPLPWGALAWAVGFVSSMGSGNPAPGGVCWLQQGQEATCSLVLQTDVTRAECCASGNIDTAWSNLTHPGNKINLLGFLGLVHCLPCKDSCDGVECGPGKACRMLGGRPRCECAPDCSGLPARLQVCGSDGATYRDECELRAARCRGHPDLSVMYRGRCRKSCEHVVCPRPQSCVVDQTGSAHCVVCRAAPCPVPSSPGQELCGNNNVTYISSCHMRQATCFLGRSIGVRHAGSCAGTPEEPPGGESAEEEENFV
Sequence of Dickkopf-related protein 1 (Homo sapiens) (O94907 whole entry, looked up): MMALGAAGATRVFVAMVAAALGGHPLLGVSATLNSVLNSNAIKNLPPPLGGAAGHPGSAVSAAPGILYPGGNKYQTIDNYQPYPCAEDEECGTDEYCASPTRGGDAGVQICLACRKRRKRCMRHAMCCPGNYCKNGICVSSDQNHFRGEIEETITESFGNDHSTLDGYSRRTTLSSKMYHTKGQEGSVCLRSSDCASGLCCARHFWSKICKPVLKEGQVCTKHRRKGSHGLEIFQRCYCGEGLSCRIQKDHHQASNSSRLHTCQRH
Sequence of Fibroblast growth factor 10 (Homo sapiens) (O15520 whole entry, looked up): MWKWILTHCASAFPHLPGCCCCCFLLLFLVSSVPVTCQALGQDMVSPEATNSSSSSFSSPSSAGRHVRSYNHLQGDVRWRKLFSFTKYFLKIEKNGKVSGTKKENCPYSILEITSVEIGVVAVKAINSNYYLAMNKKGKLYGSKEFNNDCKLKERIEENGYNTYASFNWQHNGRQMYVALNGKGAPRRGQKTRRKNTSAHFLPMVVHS

SMILES | composite z-score [1] | z-score [2] | z-score [3] | z-score [4] | composite z-score [5] | z-score [6] | composite z-score [7] | composite z-score [8] | composite z-score [9] | composite z-score [10] | composite z-score [11] | composite z-score [12] | composite z-score [13] | z-score [14] | composite z-score [15] | composite z-score [16] | composite z-score [17] | composite z-score [18] | composite z-score [19] | composite z-score [20]
CC(C)C[C@@H]1NC(=O)[C@@H]2C[C@H](C(=O)NCCCCCCN)[C@H](c3cccc(OCCO)c3)N2C1=O | 1.53 | -0.148 (inactive) | -0.114 (inactive) | -0.502 (inactive) | 2.98 | 1.03 (inactive) | 0.235 | 0.993 | 1.12 | 0.0499 | 1.55 | 0.286 | 0.532 | 0.138 (inactive) | 1.13 | 0.712 | 0.0515 | 1.08 | 0.236 | 0.775
COC(=O)[C@@]1(Cc2ccc(OC)cc2)[C@H]2c3cc(C(=O)N4CCCC4)n(CCO)c3C[C@H]2CN1C(=O)c1ccccc1 | 0.738 | 0.663 (inactive) | 0.544 (inactive) | -0.289 (inactive) | 4.02 | -1.41 (inactive) | 0.159 | -0.0367 | 0.552 | 0.212 | 0.333 | 0.798 | 0.888 | -1.14 (inactive) | 0.717 | 0.483 | 0.0327 | 0.155 | -0.418 | 0.45
C=C[C@H]1C(C(=O)OCC)=CC[C@@H](c2ccccc2)N1S(=O)(=O)c1ccc(C)cc1 | 0.895 | 0.293 (inactive) | 1.12 (inactive) | 1.86 (inactive) | 2.94 | -0.558 (inactive) | 0.174 | 0.705 | 1.13 | -0.0531 | 1.05 | 0.158 | 0.587 | -2.78 (inactive) | 0.922 | 1.3 | 0.224 | 1.11 | 0.0288 | 1.34
CCOC(=O)C[C@H]1[C@H](OC(=O)Cc2ccc3c(c2)OCO3)[C@@H](NC(=O)C2CCCCC2)c2cc(OCCCO)ccc2N1C(=O)c1ccccc1 | 1.05 | 0.193 (inactive) | -0.432 (inactive) | 0.36 (inactive) | 0.618 | 2.58 (inactive) | -0.248 | 0.0367 | 0.255 | -0.0452 | 0.0882 | -0.173 | -0.265 | -0.664 (inactive) | 0.27 | -0.0848 | 0.073 | 0.145 | 0.351 | 0.193
CCCNC(=O)[C@@]1(C)c2ccccc2C(=O)N(c2ccc(C)cn2)[C@H]1c1ccc(CO)cc1 | -0.266 | -0.788 (inactive) | -0.164 (inactive) | -0.145 (inactive) | 3.4 | -0.618 (inactive) | -0.0352 | 0.146 | -0.0421 | -0.0828 | 0.732 | -0.103 | 0.649 | 0.756 (inactive) | -0.779 | -0.158 | -0.473 | -0.223 | -0.126 | 0.948
